Results on 89 compounds are retold here after PubChem BioAssay AID1578 (Sanford-Burnham Center for Chemical Genomics, 2009).

In all, about 290,000 compounds went through this assay and about 3,000 (1%) were called active. This excerpt belongs to a sample that is enriched for actives. Values without a mark were called inactive. Cut-off read from the data, not from the text of the source: active = inhibition mostly above about 36% (no sharp cut-off); inactive = mostly below about 34%.

The experiment is described as follows: inhibition of NOD1-driven NF-kB reporter – cell-based, luminescence, uHTS, primary screen (AID 1578).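 Note: HEK-293T reporter cells stimulated with the NOD1 agonist gamma-tri-DAP.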 As to conditions: NOD1-driven NF-kB luciferase reporter cells, at 4 µM, stronger effect = higher value. For orientation: A reporter such as luciferase makes a cellular process visible.
A word on the inhibition: it is the relative decrease from the control value, in per cent. For `CC(C)Cc1nc2sc3c(NCc4ccco4)ncnc3c2c2c1COC(C)(C)C2`, the inhibition is -25.1%.

`COc1ccc(-c2oc(NC(C)=O)c(C#N)c2-c2ccc(OC)cc2)cc1`: the inhibition is 11.7%.

For `Cc1ccc2c(c1)C1CN(C)CCC1N2C(=S)Nc1ccc(Cl)cc1Cl` (centres undefined), the inhibition is 13%.

For `Cc1ccc(/C=N/NC(=O)CNC(=O)c2ccc(S(=O)(=O)N3CCCC3)cc2)o1`, the inhibition is -10.1%.

Consider `COc1ccc(NC(=O)CCn2cc(C)c3ccccc32)cc1`, for which the inhibition is -5.7%.

For the compound `COc1cccc(CN2CCNC(=O)C2CC(=O)N2CCCCO2)c1OC` (centres undefined), the inhibition was -10.5%.

As for `CC(=O)NCc1ccc(C(=O)CCl)cc1`, the inhibition was -4%.

In the case of `Cn1c(SCC(=O)NC2CCCCC2)nnc1-c1cccc(N)c1`, the inhibition was 46.1% (active).

Take `CC(=O)C(C)Sc1nnc(-c2ccccc2F)n1C1CC1` (centres undefined): the inhibition was -26.2%.

Consider `Cn1nnnc1SCCNCc1ccncc1`, for which the inhibition is -3.9%.

Consider `COc1ccc(-n2c(Cc3cccn3C)nnc2SCC(=O)Nc2ccc(C)c(Cl)c2)cc1`, for which the inhibition was 75.8% (active).

For the compound `Cc1csc(=S)n1-c1ccccc1`, the inhibition was 5.1%.

`Cc1ccc(COc2ccsc2C(=O)NNC(N)=S)cc1`: the inhibition was -29.4%.

Take `COC(=O)C(C)(C)ONC(=O)Nc1ccc([N+](=O)[O-])cc1`: the inhibition was -7%.

On to `O=C1C=C(NCc2ccccc2)c2ccccc2C1=O`, for which the inhibition was 78.8% (active).

Consider `c1ccc2c(c1)OCC(CNc1ncnc3sccc13)O2` (centres undefined), for which the inhibition was 57.1%.

`CCCCCCC(C)NC(=S)Nc1cc(S(=O)(=O)N(C)C)ccc1C` (centres undefined): the inhibition was -10.2%.

For the compound `C=CCn1cnc2c(nnn2-c2ccc(C)c(C)c2)c1=O`, the inhibition is -34.3%.

Regarding `Cc1scc(C(=O)Nn2cnnc2)c1-c1ccccc1`, the inhibition was -12.5%.

As for `CCOc1cc(C(C(=O)NCC2CCCO2)N(C(=O)Cn2nnc3ccccc32)c2ccccc2C(C)=O)ccc1O` (centres undefined), the inhibition was -47.9%.

On to `COc1ccc(C(=O)NCc2nnc(SCC(=O)N3CCCC3)o2)cc1`, for which the inhibition is -25.5%.

In the case of `O=C(COC(=O)Cc1ccc(Cl)cc1)Nc1c(F)cccc1F`, the inhibition was -44%.

Regarding `CC(CCc1ccccc1)NC(=S)NC(=O)c1ccco1` (centres undefined), the inhibition is -37%.

In the case of `O=C(CN1CCCN(S(=O)(=O)c2ccc(F)cc2)CC1)Nc1c(Cl)cccc1Cl`, the inhibition was -4.7%.

Turning to `Cc1ccc(S(=O)(=O)CCC(=O)OCC(=O)c2c[nH]c3ccccc23)cc1`, the inhibition was 17.3%.

Turning to `Clc1nc(Oc2ccccc2)nc(-c2cn(-c3ccccc3)c3ccccc23)n1`, the inhibition is -9.4%.

As to `CC(=O)Nc1ccc(S(=O)(=O)N(C)c2ccccc2)cc1`, the inhibition is -12.7%.

Consider `Cc1ccc(C(c2nnnn2CS(=O)(=O)c2ccc(C)cc2)N2CCN(c3ncccn3)CC2)cc1` (centres undefined), for which the inhibition is -41.2%.

Consider `C(=N\n1cnnc1)/c1cccc2ccccc12`, for which the inhibition was 7.2%.

With `CCN(CC)C(=O)CSc1nnc([C@H](Cc2c[nH]c3ccccc23)NC(=O)OC(C)(C)C)o1`, the inhibition is -14.8%.

With `CC1(C)CC(N2CCCC2)=CC(=[N+]2CCCCC2)C1`, the inhibition was -30.9%.

On to `CCOC(=O)c1c(NC(=O)N/N=C/c2ccccc2OCC)sc(C(C)=O)c1C`, for which the inhibition is -33.7%.

`Cc1onc(-c2c(F)cccc2Cl)c1C(=O)NC(=S)NC1CCS(=O)(=O)C1` (centres undefined): the inhibition is -19.3%.

`CCOC(=O)CNC(=O)CSc1nnc(NC(=O)c2ccc(S(=O)(=O)N3CCOCC3)cc2)s1`: the inhibition was -3.6%.

For `Cc1cccc(NC(=O)CSC2=NN3CCCC(=O)N=C3S2)c1C`, the inhibition was 7.2%.

Take `CCn1cc([N+](=O)[O-])c(C(=O)Nc2nc(-c3ccc(C)c(C)c3)c(C)s2)n1`: the inhibition was -63.4%.

`Cc1cc(OCCCn2ccnc2)cc(C)c1Cl`: the inhibition is 7.6%.

Take `COc1cc(SC)ccc1C(=O)Nc1cccc(C)n1`: the inhibition was -70%.

`CCc1c(C)nc2ncnn2c1NCCc1ccccc1`: the inhibition was 24%.

With `Cc1cc(C(=O)NNS(=O)(=O)c2ccc(C(C)(C)C)cc2)nn1C(C)(C)C`, the inhibition is -6.5%.

For `Cc1cc(C)cc(NC(=S)N2CCN(S(=O)(=O)c3ccccc3)CC2)c1`, the inhibition was -17.6%.

For `Cc1ccc(S(=O)(=O)CCSc2n[nH]c(=O)n2-c2ccccc2)cc1`, the inhibition was -6.8%.

For the compound `COCCNC(=O)c1ccc(C)c(NC(=O)C2=C(C)OCCS2)c1`, the inhibition is -9.9%.

In the case of `COc1ccc(CNC(=O)c2ccc3ccccc3n2)cc1`, the inhibition was -33.9%.

In the case of `CS(=O)(=O)N(CCCC(=O)N1CCCCCC1)c1cccc(Cl)c1`, the inhibition is 0.2%.

As to `Cc1c(C2=CCN(S(=O)(=O)c3ccc(Br)cc3)CC2)c2ccccc2n1C`, the inhibition was 0.5%.

Turning to `COc1cnn(-c2ccc(C)cc2)c(=O)c1Cl`, the inhibition was -22.7%.

Consider `CCCCNC(=O)CCC(=O)Nc1ccc2nc(N3CCCCC3)cc(C)c2c1`, for which the inhibition is -15.4%.

Regarding `COc1ccc(-c2ccc3ccccc3n2)cc1`, the inhibition is -47%.

With `COc1ccc(-c2nc3c4c(ncn3n2)-c2ccccc2CC42CCCC2)cc1`, the inhibition is -3.6%.

Consider `Cc1c(C)c2ccc(OCC(=O)NC(Cc3ccc(Cl)cc3)C(=O)O)cc2oc1=O` (centres undefined), for which the inhibition is -25%.

As for `CC(=O)Nc1ccc(S(=O)(=O)N/N=C/c2cccnc2)cc1`, the inhibition is -27.3%.

Turning to `CCN(CC)CCNc1cc(C)nc2c1C(=O)C(=O)C=C2N1CCCCC1`, the inhibition was 101% (active).

On to `CC(=O)c1cc2c(cc1NC(=O)CN1CCCCCCC1)OCO2`, for which the inhibition was -24.2%.

Turning to `Nc1ccc(-c2cc3ccccc3oc2=O)cc1`, the inhibition is 63.5% (active).

In the case of `Cc1ccc(CCCOC(=O)CN2CCCCC2)cc1`, the inhibition was -29.9%.

On to `CC(CN1CCOCC1)OC(=O)c1ccccc1` (centres undefined), for which the inhibition was -4.8%.

As to `Cc1ccc(S(=O)(=O)N2CCN(C(=O)CSc3nnc(-c4ccco4)o3)CC2)cc1`, the inhibition is -19%.

For `COc1ccc(CS(=O)(=O)/C(Cl)=C(/Cl)C(=O)Nc2ccc(OC)nc2)cc1`, the inhibition is 78.4% (active).

Take `Fc1ccc(-c2nc3nc4ccccc4nc3n2Cc2ccco2)cc1`: the inhibition is -13.7%.

For the compound `Cc1ccccc1Nc1n[nH]c(C)c1[N+](=O)[O-]`, the inhibition was -24.5%.

As to `COc1ccc(NS(=O)(=O)c2ccc(-c3coc(C)n3)cc2)cc1`, the inhibition was 5.2%.

On to `COCCNC(=O)/C(C#N)=C/c1ccc(O)c([N+](=O)[O-])c1`, for which the inhibition was -50.1%.

Consider `COCCn1c(C)cc(C2=NNC(=Nc3ccccc3F)SC2)c1C`, for which the inhibition was 65.1% (active).

As for `CCN(CC)CCCNC(=O)C1c2ccccc2C(=O)N(C)C1c1ccc(OC)cc1` (centres undefined), the inhibition is 99.8% (active).

Regarding `CCOC(=O)CNC(=O)CSc1nnc(NC(=O)c2ccccc2Cl)s1`, the inhibition was -7.6%.

In the case of `Cc1cccc(CCNC(=O)CNS(=O)(=O)c2ccc3nc(C)sc3c2)c1`, the inhibition is 12.4%.

Turning to `CN(C)C=NC(=O)c1cc(C(=O)c2ccccc2Cl)c[nH]1`, the inhibition is -1.9%.

Consider `CCN(CC(=O)NC1CCS(=O)(=O)C1)S(=O)(=O)c1ccc(C)cc1C` (centres undefined), for which the inhibition is -12%.

`CCC1Oc2ccc(C)cc2N(CC(=O)N(Cc2ccncc2)Cc2ccco2)C1=O` (centres undefined): the inhibition was -36.7%.

Turning to `CC(C)c1ccccc1OCC(=O)Nc1ccc2[nH]ncc2c1`, the inhibition is 47.7% (active).

For `Cc1onc(-c2c(Cl)cccc2Cl)c1C(=O)N/N=C(\N)COc1ccc(Cl)cc1`, the inhibition was 71.9% (active).

On to `CCOC(=O)c1nc2nc(C)cc(=O)n2[nH]1`, for which the inhibition is -8.6%.

Regarding `Cc1cc(OCc2ccc(C(=O)n3cccn3)o2)ccc1Cl`, the inhibition was -24.5%.

With `COc1ccc(-c2noc(N3CCC(C(=O)NCc4ccccc4Cl)CC3)n2)cc1`, the inhibition was 49.5%.

Take `COc1ccc(N=Nc2ccc(O)c3ncccc23)cc1`: the inhibition was 108% (active).

`COc1ccc(NC(=O)CSc2nnc(CN3CCOCC3)n2C)cc1Cl`: the inhibition is -15%.

In the case of `O=C(CSc1nc2scc(-c3ccccc3)c2c(=O)[nH]1)NC1CCCCC1`, the inhibition is 67.6% (active).

Consider `N#C/C(=C(/O)COC(=O)c1ccc(Cl)c(S(=O)(=O)N2CCOCC2)c1)c1nc2ccccc2[nH]1`, for which the inhibition is 17.7%.

With `O=C(c1cc(-c2ccc(F)cc2)on1)N1CCCCCC1`, the inhibition is -53.7%.

For `CCOC(=O)c1ccc(Cl)c(NC(=O)c2ccc(-c3ccccc3)cc2)c1`, the inhibition was 104% (active).

Consider `C/C(=N\Nc1cc(C(F)(F)F)ccc1Cl)c1ccccc1O`, for which the inhibition was 15.7%.

In the case of `COc1ccc(Sc2nnc(Cc3ccccc3)c3ccccc23)cc1`, the inhibition was 46.4%.

As for `CCN(CC)S(=O)(=O)c1ccc(S(=O)(=O)N2CCN(C(=O)c3ccco3)CC2)cc1`, the inhibition is -3.5%.

On to `O=C(Nc1cc(Sc2ccccn2)cc([N+](=O)[O-])c1)c1ccc(Cl)cc1`, for which the inhibition was 74.1% (active).

Take `CCc1ccc(NC(=O)CN(c2ccccc2)S(=O)(=O)N(C)C)cc1`: the inhibition is -17.6%.

In the case of `Cc1cc(Cl)ccc1NC(=S)NC1CCCC1`, the inhibition is 24%.

`O=C(NCc1cn2ccccc2n1)c1ccccc1`: the inhibition is -22.2%.

Consider `CCOC(=O)c1c(CSc2ccc(C)cc2)oc2ccc(O)cc12`, for which the inhibition is 30%.
